The record followed here is paper PMC4336329 (PLoS ONE, 2015).

Screen size: about 310,000 compounds; about 14,000 (4.5%) showed an effect of 50% or more. Effects have a minus sign here. The entries come from a sample that favours strong results as a whole.
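Also: peak tail current of the secondary pulse compared with the same well before compound.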

For the assay, the target named is human ether-à-go-go-related gene (hERG) potassium channel (human, UniProt Q12809). As to the kind of experiment: primary screen, population patch clamp on CHO cells stably expressing hERG; higher = less effect of the substance.
human ether-à-go-go-related gene (hERG) potassium channel, sequence (Q12809 whole entry, looked up): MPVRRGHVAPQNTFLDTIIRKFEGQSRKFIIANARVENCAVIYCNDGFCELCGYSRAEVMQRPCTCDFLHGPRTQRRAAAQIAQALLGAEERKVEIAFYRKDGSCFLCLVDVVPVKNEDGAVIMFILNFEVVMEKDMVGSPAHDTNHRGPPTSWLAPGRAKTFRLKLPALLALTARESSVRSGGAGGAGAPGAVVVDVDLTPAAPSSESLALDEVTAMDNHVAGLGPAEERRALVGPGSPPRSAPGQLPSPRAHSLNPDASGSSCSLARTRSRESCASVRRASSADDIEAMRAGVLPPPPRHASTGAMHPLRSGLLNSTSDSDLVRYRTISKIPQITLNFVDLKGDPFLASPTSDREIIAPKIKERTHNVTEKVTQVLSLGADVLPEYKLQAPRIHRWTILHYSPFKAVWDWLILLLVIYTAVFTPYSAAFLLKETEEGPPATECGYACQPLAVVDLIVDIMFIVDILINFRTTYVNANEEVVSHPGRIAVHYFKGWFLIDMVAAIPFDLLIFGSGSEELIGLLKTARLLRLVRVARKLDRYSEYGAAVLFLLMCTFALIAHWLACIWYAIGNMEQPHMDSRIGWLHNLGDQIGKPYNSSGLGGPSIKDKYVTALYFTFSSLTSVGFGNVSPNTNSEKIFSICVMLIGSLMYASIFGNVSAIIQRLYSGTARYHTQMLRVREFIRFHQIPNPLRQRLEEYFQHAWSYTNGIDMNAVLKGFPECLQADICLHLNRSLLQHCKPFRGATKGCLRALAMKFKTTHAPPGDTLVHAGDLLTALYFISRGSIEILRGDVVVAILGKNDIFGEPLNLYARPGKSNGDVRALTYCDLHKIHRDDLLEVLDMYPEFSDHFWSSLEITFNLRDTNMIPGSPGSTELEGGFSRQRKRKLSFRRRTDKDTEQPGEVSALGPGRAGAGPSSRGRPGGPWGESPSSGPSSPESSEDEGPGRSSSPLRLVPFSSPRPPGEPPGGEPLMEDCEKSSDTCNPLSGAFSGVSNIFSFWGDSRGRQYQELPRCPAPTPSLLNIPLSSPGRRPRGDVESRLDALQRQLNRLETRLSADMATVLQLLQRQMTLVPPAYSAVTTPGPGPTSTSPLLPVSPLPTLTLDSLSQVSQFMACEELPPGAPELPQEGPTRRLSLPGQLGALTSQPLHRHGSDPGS
On to `CCOc1ccc(N2CC(C(=O)NNC(=O)c3ccc(F)cc3)CC2=O)cc1` (centres unmarked), for which the “hERG current change (%, negative = inhibition) at 10uM” value is given as -25.4%.
The result for `CC1CCCC/C1=N\NC(=S)Nc1cccnc1` (centres unmarked) reads 15.8%; that for `FC(F)(F)c1cnc(Oc2ccccc2-c2nnc(-c3ccc(Cl)cc3)o2)c(Cl)c1`, -1.52%; that for `Cc1cc(C)c(C)c(S(=O)(=O)NCCCN2CCOCC2)c1C`, 13.6%.
Take `c1ccc(CNc2nc(-c3ccccn3)nc3ccccc23)cc1`: the “hERG current change (%, negative = inhibition) at 10uM” value is reported as -43.5%.
The result for `CC1CCCN(CCCNC(=O)c2cc3c(Cl)nc4ccccc4c3s2)C1` (centres unmarked) reads -55.6%; that for `Cc1ccc(C)c(-n2c(SCC(=O)NCC3CCCO3)nnc2-c2ccoc2C)c1` (centres unmarked), 6.82%.
As to `Cc1ccc(CSc2nn3c(=O)c(C)nnc3s2)cc1`, the “hERG current change (%, negative = inhibition) at 10uM” value came to -13.9%.
In the case of `COc1ccc(N2CCN(C(=O)C3CCN(S(=O)(=O)c4ccc(F)cc4)CC3)CC2)cc1`, the “hERG current change (%, negative = inhibition) at 10uM” value was -48.3%.
The result for `Br.CC(C)(C)c1ccc(OCC(=O)NN2Cc3ccccc3C2=N)cc1` reads -65.5%; that for `Cn1c(=O)cc(SCC(=O)NCC2CCCO2)c2ccc(Cl)cc21` (centres unmarked), -7.37%.
With `CC(C)NC(=O)CN1CCC(c2nc3ccccc3[nH]2)CC1`, the “hERG current change (%, negative = inhibition) at 10uM” value turned out to be -8.64%.
Regarding `N#Cc1ccccc1NCC(=O)N1CCN(S(=O)(=O)c2ccccc2)CC1`, the “hERG current change (%, negative = inhibition) at 10uM” value is given as -1.49%.
In the case of `Cc1ccc(SCC(=O)Nc2ccc(N3CCN(C)CC3)c(F)c2)c(C)c1`, the “hERG current change (%, negative = inhibition) at 10uM” value is -72%.
For the molecule `S=C(Nc1ccc(Br)cc1Cl)NC1CCN(Cc2ccccc2)CC1`, the “hERG current change (%, negative = inhibition) at 10uM” value is -2.37%.
Turning to `c1cc2c(cc1C1=NNC(=NC3CC3)SC1)OCCO2`, the “hERG current change (%, negative = inhibition) at 10uM” value is given as 16.8%.
`CC(C)COc1ccc(C(=O)CCN2CCCCC2)cc1.Cl`: the “hERG current change (%, negative = inhibition) at 10uM” value is listed as -41.4%.
For the molecule `CSCC[C@H](NC(=O)COc1ccc(Cl)cc1Cl)c1nc2ccccc2[nH]1`, the “hERG current change (%, negative = inhibition) at 10uM” value is 14.7%.
Consider `COc1ccccc1N1CCN(CCCC(=O)c2ccc(F)cc2)CC1`, for which the “hERG current change (%, negative = inhibition) at 10uM” value is -71.7%.
For `c1ccc(-c2ccc3nnnn3n2)cc1`, the “hERG current change (%, negative = inhibition) at 10uM” value is 5.72%.
On to `CCOc1cc2[nH]c(=S)n(CCCN3CCOCC3)c(=O)c2cc1OCC`, for which the “hERG current change (%, negative = inhibition) at 10uM” value is reported as -18.5%.
`Cc1ccccc1S(=O)(=O)Nc1nc2ccccc2nc1N1CCOCC1`: the “hERG current change (%, negative = inhibition) at 10uM” value is given as 7.22%.
As to `COc1ccc(N2CCN(c3cc(C)c4ccccc4n3)CC2)cc1`, the “hERG current change (%, negative = inhibition) at 10uM” value stood at 3.95%.
Take `COc1ccc2c(c1)c(C(=O)CN1CCN(Cc3ccccc3)CC1)c(C)n2C`: the “hERG current change (%, negative = inhibition) at 10uM” value is given as -29.8%.
Take `Cc1ccc(CN2CCN(/N=C/c3ccccc3)CC2)cc1`: the “hERG current change (%, negative = inhibition) at 10uM” value was found to be -12.7%.
In the case of `Cc1ccc(S(=O)(=O)NCCC(=O)N2CCC(C(N)=O)CC2)cc1C`, the “hERG current change (%, negative = inhibition) at 10uM” value is -6.54%.
Turning to `CN(C)CCCN(C(=O)C1COc2ccccc2O1)c1nc2cc3c(cc2s1)OCO3.Cl` (centres unmarked), the “hERG current change (%, negative = inhibition) at 10uM” value is reported as -64.4%.
The result for `COc1cccc(/C=C2\SC(=O)N(CC(=O)NCCCn3ccnc3)C2=O)c1` reads -31.6%.
Next, `COc1cc2c(cc1OC)-c1c(OC)c(OC)cc3ccnc(c13)C2=O`: -30.7%; `Cc1ccc(NC(=O)c2ccn(C)n2)c(Br)c1`: 0.15%.
Next, `CCCC/C(O)=C1\C(=O)CC(C)(C)CC1=Nc1ccc(N)cc1`: -11.4%; `Cc1ccc(-n2cc(CNCCCn3ccnc3C)c(-c3ccc(F)cc3)n2)cc1`: -71.7%.
Regarding `Cl.c1ccc(CNc2nc(N3CCN(Cc4ccccc4)CC3)nc3ccccc23)cc1`, the “hERG current change (%, negative = inhibition) at 10uM” value is reported as -65.9%.
`CCCN1CCN(C(=O)c2ccc(Sc3ccc(C)cc3)c(NC(C)=O)c2)CC1`: the “hERG current change (%, negative = inhibition) at 10uM” value is given as -50.6%.
For `Cc1ccccc1OCCNC(=O)CSc1ccc(C(F)(F)F)cc1[N+](=O)[O-]`, the “hERG current change (%, negative = inhibition) at 10uM” value was determined as 10.6%.
As for `Cc1cccc(OCC(=O)Nc2ccc3oc(=O)ccc3c2)c1`, the “hERG current change (%, negative = inhibition) at 10uM” value is given as 8.55%.
Next, `CCN1CCN(C(=O)C2CCN(S(=O)(=O)c3ccc4c(c3)NC(=O)C(C)S4)CC2)CC1` (centres unmarked): 14.1%.
On to `COCCNC(=S)Nc1ccc2nc(N3CCOCC3)cc(C)c2c1`, for which the “hERG current change (%, negative = inhibition) at 10uM” value was -0.507%.
For `Cc1ccc(C(=O)NCCC(=O)NCc2ccco2)cc1`, the “hERG current change (%, negative = inhibition) at 10uM” value is 9.59%.
For `COc1ccc(NC(=O)CCCCCN2C(=O)CCC2=O)cc1Cl`, the “hERG current change (%, negative = inhibition) at 10uM” value is given as -2.22%.
As for `N#CCCN1CCN(S(=O)(=O)c2ccc(C#N)cc2)CC1`, the “hERG current change (%, negative = inhibition) at 10uM” value is given as -10.6%.
Regarding `O=C(c1cc2ccccc2o1)N1CCN(S(=O)(=O)/C=C/c2ccccc2)CC1`, the “hERG current change (%, negative = inhibition) at 10uM” value is listed as -30.8%.
Next, `CCN1CCN(c2ccc(S(=O)(=O)N3CCCCC3)cc2NC(=O)c2ccc([N+](=O)[O-])s2)CC1`: -80.6%.
Next, `CN(C(=O)c1cccc(N2C(=O)C3C4C=CC(C4)C3C2=O)c1)C1CCCCC1` (centres unmarked): 0.921%; `CCOC(=O)c1ccc(NC(=O)Cn2cc3c(n2)CCC(C)C3)cc1` (centres unmarked): -4.16%; `CC(C)Oc1ccccc1/C=N/NC(=O)C1CC1`: 7.57%.
On to `Cc1nc2sc(C(c3ccccc3)N3CCN(C(=O)c4ccco4)CC3)c(O)n2n1` (centres unmarked), for which the “hERG current change (%, negative = inhibition) at 10uM” value was determined as 8.97%.
With `Cc1ccccc1N1CCN(c2ncnc3scc(-c4cccs4)c23)CC1`, the “hERG current change (%, negative = inhibition) at 10uM” value was -1.45%.
Regarding `Cc1cc(C)cc(NC(=O)CCN2CCCC2)c1`, the “hERG current change (%, negative = inhibition) at 10uM” value is reported as -15.8%.
As to `CS(=O)(=O)c1ccc(NCCc2ccccn2)c([N+](=O)[O-])c1`, the “hERG current change (%, negative = inhibition) at 10uM” value is on record as -22.7%.
Regarding `Cc1ccc(C(=O)NCCCN2CCOCC2)c(Cl)c1`, the “hERG current change (%, negative = inhibition) at 10uM” value was 13%.
With `CC(=O)c1cccc(CN2CCC(n3nccc3NC(=O)c3ccc4c(c3)OCO4)CC2)c1`, the “hERG current change (%, negative = inhibition) at 10uM” value turned out to be -7.62%.
As to `CCCCN(C)C(=O)CSc1nc(NCc2ccc(OC)cc2)c2ccccc2n1`, the “hERG current change (%, negative = inhibition) at 10uM” value was -71%.
With `CCN1CCc2c(sc(NC(=S)NC(=O)c3ccco3)c2C(N)=O)C1`, the “hERG current change (%, negative = inhibition) at 10uM” value turned out to be 2.95%.
With `NNC(=O)c1c(O)c2cccc3c2n(c1=O)CCC3`, the “hERG current change (%, negative = inhibition) at 10uM” value is on record as 22.4%.
With `COc1ncnc(-c2ccccc2)c1-c1ccccc1`, the “hERG current change (%, negative = inhibition) at 10uM” value was 1.86%.
Turning to `CC(C)OC(=O)c1ccc(OC(=O)c2cccnc2)cc1`, the “hERG current change (%, negative = inhibition) at 10uM” value was 12.5%.
For the molecule `CC(CN1CCOCC1)OC(=O)c1ccccc1Cl.Cl` (centres unmarked), the “hERG current change (%, negative = inhibition) at 10uM” value amounted to 12%.
On to `N#C/C(=N\Nc1ccccc1)C(=N)N1CCOCC1`, for which the “hERG current change (%, negative = inhibition) at 10uM” value is recorded as -7.71%.
